Measurements: PMC7862700, “An all-to-all approach to the identification of sequence-specific readers for epigenetic DNA modifications on cytosine”

What was measured:
Assay in all cases: DAPPL (digital affinity profiling via proximity ligation, sequencing); 10 mM Tris-HCl pH 7.5, 50 mM NaCl, 1 mM DTT, 4% glycerol, room temperature, 30 min; GST-TFs on glutathione beads, 16-mer random dsDNA library, 0.1% formaldehyde crosslink after washing; high values mean tight binding
Details in all cases: protein: recombinant; tags: N-terminal GST; dsDNA, one strand shown
ERF = target: T1, ERF (Homo sapiens, UniProt P50548 1-548)
T1 sequence: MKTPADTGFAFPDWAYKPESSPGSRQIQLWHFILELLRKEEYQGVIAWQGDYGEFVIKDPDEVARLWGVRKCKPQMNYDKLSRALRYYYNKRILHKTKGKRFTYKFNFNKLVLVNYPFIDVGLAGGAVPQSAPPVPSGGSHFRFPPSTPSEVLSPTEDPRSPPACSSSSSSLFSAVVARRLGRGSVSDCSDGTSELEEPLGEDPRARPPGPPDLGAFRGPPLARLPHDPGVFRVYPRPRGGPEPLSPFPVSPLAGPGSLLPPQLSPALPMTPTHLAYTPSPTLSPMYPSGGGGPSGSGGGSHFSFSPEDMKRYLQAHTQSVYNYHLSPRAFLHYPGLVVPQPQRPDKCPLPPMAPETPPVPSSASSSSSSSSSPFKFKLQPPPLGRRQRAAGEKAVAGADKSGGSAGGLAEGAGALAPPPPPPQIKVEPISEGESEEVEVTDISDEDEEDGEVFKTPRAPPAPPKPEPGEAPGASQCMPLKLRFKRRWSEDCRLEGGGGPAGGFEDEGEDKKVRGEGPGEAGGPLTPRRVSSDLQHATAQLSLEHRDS
Outline: (§1)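 Each value of binding signal is a hexamer's read frequency for a factor divided by the same hexamer's frequency in the tag-only sample. Barcoded, bead-captured GST fusions of human transcription factors made in yeast were pooled with that sample and incubated with 200 nmole of a random double-stranded 16-mer DNA library in Tris/NaCl/DTT/glycerol buffer at room temperature for 30 min. Washing, 0.1% formaldehyde crosslinking, proximity ligation, PCR and Illumina NextSeq500 sequencing followed.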

ETV3L = target: T2, ETV3L (Homo sapiens, UniProt Q6ZN32 1-361)
T2 sequence: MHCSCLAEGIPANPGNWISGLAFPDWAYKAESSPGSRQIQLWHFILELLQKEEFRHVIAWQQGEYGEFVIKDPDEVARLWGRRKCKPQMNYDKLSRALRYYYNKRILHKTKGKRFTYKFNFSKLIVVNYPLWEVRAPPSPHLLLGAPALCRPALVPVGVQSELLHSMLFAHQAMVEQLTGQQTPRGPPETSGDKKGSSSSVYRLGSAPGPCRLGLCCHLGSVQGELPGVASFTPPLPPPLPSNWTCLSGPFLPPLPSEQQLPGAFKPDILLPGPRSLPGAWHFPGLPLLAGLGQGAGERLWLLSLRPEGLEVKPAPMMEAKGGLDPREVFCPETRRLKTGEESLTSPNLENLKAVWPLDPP
Outline: as §1

ETS2 = target: T3, ETS2 (Homo sapiens, UniProt P15036 1-469)
T3 sequence: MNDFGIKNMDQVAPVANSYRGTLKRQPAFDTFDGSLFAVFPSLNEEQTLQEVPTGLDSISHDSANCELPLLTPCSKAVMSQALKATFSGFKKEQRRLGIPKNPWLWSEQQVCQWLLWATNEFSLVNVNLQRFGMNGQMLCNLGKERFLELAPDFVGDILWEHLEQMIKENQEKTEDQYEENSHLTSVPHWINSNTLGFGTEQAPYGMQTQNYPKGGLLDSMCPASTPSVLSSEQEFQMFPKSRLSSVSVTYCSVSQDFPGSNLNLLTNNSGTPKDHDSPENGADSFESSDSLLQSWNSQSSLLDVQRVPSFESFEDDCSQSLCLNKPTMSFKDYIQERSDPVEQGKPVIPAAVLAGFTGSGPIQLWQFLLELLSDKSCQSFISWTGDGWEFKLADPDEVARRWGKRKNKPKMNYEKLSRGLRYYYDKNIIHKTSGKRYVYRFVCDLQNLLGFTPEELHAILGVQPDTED
Outline: as §1

SPDEF = target: T4, SPDEF (Homo sapiens, UniProt O95238 1-335)
T4 sequence: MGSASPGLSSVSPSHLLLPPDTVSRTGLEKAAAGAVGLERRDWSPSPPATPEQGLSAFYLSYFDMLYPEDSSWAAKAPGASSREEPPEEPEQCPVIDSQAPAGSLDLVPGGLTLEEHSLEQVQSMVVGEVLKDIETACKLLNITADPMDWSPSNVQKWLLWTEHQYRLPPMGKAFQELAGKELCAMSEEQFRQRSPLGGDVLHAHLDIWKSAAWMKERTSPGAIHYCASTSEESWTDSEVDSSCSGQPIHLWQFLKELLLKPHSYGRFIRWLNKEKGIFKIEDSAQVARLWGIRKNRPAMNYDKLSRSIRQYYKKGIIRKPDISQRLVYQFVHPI
Outline: as §1

ETV7 = target: T5, ETV7 (Homo sapiens, UniProt Q9Y603 1-341)
T5 sequence: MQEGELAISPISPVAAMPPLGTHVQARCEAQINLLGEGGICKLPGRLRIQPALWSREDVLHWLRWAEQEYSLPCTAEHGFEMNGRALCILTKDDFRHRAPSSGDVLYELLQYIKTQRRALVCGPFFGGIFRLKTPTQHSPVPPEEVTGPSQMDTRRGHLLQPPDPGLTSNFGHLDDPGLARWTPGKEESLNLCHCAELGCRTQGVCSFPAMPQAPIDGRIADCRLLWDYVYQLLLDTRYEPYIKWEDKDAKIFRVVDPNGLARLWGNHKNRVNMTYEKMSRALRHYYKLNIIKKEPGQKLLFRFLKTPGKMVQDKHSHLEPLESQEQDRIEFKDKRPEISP
Outline: as §1

ELF5 = target: T6, ELF5 (Homo sapiens, UniProt Q9UKW6-2 1-255)
T6 sequence: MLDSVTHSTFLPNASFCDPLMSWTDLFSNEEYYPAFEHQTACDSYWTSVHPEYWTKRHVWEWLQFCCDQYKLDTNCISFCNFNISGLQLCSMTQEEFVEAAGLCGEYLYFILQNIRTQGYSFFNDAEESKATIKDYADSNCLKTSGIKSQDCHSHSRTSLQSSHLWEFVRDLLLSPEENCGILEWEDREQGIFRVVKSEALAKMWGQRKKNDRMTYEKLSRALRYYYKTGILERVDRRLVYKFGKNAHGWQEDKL
Outline: as §1

ETV3 = target: T7, ETV3 (Homo sapiens, UniProt P41162-2 1-143)
T7 sequence: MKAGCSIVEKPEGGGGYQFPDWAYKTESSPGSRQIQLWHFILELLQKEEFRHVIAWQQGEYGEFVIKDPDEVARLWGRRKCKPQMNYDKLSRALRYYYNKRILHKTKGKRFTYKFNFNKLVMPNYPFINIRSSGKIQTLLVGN
Outline: as §1

ETV6 = ETV6 (Homo sapiens, UniProt P41212 1-452)
Outline: as §1

Chain of ETV6 (P41212 whole entry): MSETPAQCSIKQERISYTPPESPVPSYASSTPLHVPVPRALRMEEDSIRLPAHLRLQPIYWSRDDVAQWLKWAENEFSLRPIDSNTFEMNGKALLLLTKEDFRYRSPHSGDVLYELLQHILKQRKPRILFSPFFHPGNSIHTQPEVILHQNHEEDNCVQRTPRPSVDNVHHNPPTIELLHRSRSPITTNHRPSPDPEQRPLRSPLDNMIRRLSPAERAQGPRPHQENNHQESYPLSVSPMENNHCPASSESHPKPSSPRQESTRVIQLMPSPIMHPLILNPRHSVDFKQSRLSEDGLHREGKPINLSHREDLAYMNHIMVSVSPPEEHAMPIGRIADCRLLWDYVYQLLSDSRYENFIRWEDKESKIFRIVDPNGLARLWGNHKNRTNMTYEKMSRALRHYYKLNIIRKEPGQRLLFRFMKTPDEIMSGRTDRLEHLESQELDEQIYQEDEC

| Sequence | binding signal (ERF) | binding signal (ETV3L) | binding signal (ETS2) | binding signal (SPDEF) | binding signal (ETV7) | binding signal (ELF5) | binding signal (ETV3) | binding signal (ETV6) |
| --- | --- | --- | --- | --- | --- | --- | --- | --- |
| AGGAAA | 1.34 fold enrichment (6-mer frequency, TF over GST control) | 1.37 fold enrichment (6-mer frequency, TF over GST control) | 1.48 fold enrichment (6-mer frequency, TF over GST control) | 1.31 fold enrichment (6-mer frequency, TF over GST control) | 1.46 fold enrichment (6-mer frequency, TF over GST control) | 2.19 fold enrichment (6-mer frequency, TF over GST control) | 1.52 fold enrichment (6-mer frequency, TF over GST control) | 1.75 fold enrichment (6-mer frequency, TF over GST control) |
| AATATT | 1.22 fold enrichment (6-mer frequency, TF over GST control) | 1.36 fold enrichment (6-mer frequency, TF over GST control) | 1.34 fold enrichment (6-mer frequency, TF over GST control) | 1.25 fold enrichment (6-mer frequency, TF over GST control) | 1.43 fold enrichment (6-mer frequency, TF over GST control) | 1.38 fold enrichment (6-mer frequency, TF over GST control) | 1.37 fold enrichment (6-mer frequency, TF over GST control) | 1.46 fold enrichment (6-mer frequency, TF over GST control) |
| CCACTC | 1.13 fold enrichment (6-mer frequency, TF over GST control) | 1.28 fold enrichment (6-mer frequency, TF over GST control) | 1.21 fold enrichment (6-mer frequency, TF over GST control) | 1.26 fold enrichment (6-mer frequency, TF over GST control) | 1.21 fold enrichment (6-mer frequency, TF over GST control) | 1.19 fold enrichment (6-mer frequency, TF over GST control) | 1.14 fold enrichment (6-mer frequency, TF over GST control) | 1.13 fold enrichment (6-mer frequency, TF over GST control) |
| GGTTCC | 1.35 fold enrichment (6-mer frequency, TF over GST control) | 1.46 fold enrichment (6-mer frequency, TF over GST control) | 1.59 fold enrichment (6-mer frequency, TF over GST control) | 1.84 fold enrichment (6-mer frequency, TF over GST control) | 1.47 fold enrichment (6-mer frequency, TF over GST control) | 1.75 fold enrichment (6-mer frequency, TF over GST control) | 1.71 fold enrichment (6-mer frequency, TF over GST control) | 1.55 fold enrichment (6-mer frequency, TF over GST control) |
| TGGGCT | 1.27 fold enrichment (6-mer frequency, TF over GST control) | 1.45 fold enrichment (6-mer frequency, TF over GST control) | 1.5 fold enrichment (6-mer frequency, TF over GST control) | 1.28 fold enrichment (6-mer frequency, TF over GST control) | 1.49 fold enrichment (6-mer frequency, TF over GST control) | 1.32 fold enrichment (6-mer frequency, TF over GST control) | 1.41 fold enrichment (6-mer frequency, TF over GST control) | 1.32 fold enrichment (6-mer frequency, TF over GST control) |
| TGTATA | 1.24 fold enrichment (6-mer frequency, TF over GST control) | 1.11 fold enrichment (6-mer frequency, TF over GST control) | 1.1 fold enrichment (6-mer frequency, TF over GST control) | 1.24 fold enrichment (6-mer frequency, TF over GST control) | 1.09 fold enrichment (6-mer frequency, TF over GST control) | 1.11 fold enrichment (6-mer frequency, TF over GST control) | 1.04 fold enrichment (6-mer frequency, TF over GST control) | 1.04 fold enrichment (6-mer frequency, TF over GST control) |
| TGACCA | 1.31 fold enrichment (6-mer frequency, TF over GST control) | 1.32 fold enrichment (6-mer frequency, TF over GST control) | 1.23 fold enrichment (6-mer frequency, TF over GST control) | 1.24 fold enrichment (6-mer frequency, TF over GST control) | 1.15 fold enrichment (6-mer frequency, TF over GST control) | 1.16 fold enrichment (6-mer frequency, TF over GST control) | 1.23 fold enrichment (6-mer frequency, TF over GST control) | 1.27 fold enrichment (6-mer frequency, TF over GST control) |
| AAATTA | 1.26 fold enrichment (6-mer frequency, TF over GST control) | 1.31 fold enrichment (6-mer frequency, TF over GST control) | 1.27 fold enrichment (6-mer frequency, TF over GST control) | 1.18 fold enrichment (6-mer frequency, TF over GST control) | 1.32 fold enrichment (6-mer frequency, TF over GST control) | 1.24 fold enrichment (6-mer frequency, TF over GST control) | 1.29 fold enrichment (6-mer frequency, TF over GST control) | 1.25 fold enrichment (6-mer frequency, TF over GST control) |
| CTCGAA | 1.22 fold enrichment (6-mer frequency, TF over GST control) | 1.24 fold enrichment (6-mer frequency, TF over GST control) | 1.2 fold enrichment (6-mer frequency, TF over GST control) | 1.11 fold enrichment (6-mer frequency, TF over GST control) | 1.19 fold enrichment (6-mer frequency, TF over GST control) | 1.17 fold enrichment (6-mer frequency, TF over GST control) | 1.18 fold enrichment (6-mer frequency, TF over GST control) | 1.12 fold enrichment (6-mer frequency, TF over GST control) |
